The results in this text go back to PubChem BioAssay (NCI).

Test in all cases: NCI-60 one-dose screen, 48 h (100 = growth as untreated, 0 = no growth, -100 = all killed)
Holding throughout (conditions): 10 µM unless noted

Assay [1] concerns HCT-15 colon.
Assay [2] relates to HT29 colon.
For assay [3], the system named is SNB-75 CNS.
The subject of assay [4] is SNB-19 CNS.
The subject of assay [5] is U251 CNS.
In assay [6] the test system is PC-3 prostate.
For assay [7], the system named is SK-MEL-5 melanoma.
For assay [8], the system named is UACC-62 melanoma.
Assay [9] deals with LOX IMVI melanoma.
In assay [10] the test system is SK-MEL-28 melanoma.
For assay [11], the system named is SK-MEL-2 melanoma.
The subject of assay [12] is EKVX NSCLC.
The subject of assay [13] is SN12C renal.
For assay [14], the system named is UO-31 renal.
Assay [15] deals with TK-10 renal.
In assay [16] the test system is ACHN renal.
The subject of assay [17] is CAKI-1 renal.
Assay [18] deals with A498 renal.
Assay [19] deals with MOLT-4 leukemia.
In assay [20] the test system is CCRF-CEM leukemia.

About 83,000 compounds went through this panel and 20% of them were active in at least one assay; those are over-represented in the sample as a whole.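 The test compound was applied at a single concentration to cells in 96-well plates for 48 hours, and percent growth was recorded.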 Unmarked numbers belong to inactive results. Calls of active or inactive are those of the source. The calls were made as follows: active = growth percent below 10; inactive = the rest.

In the case of `C[C@@H](C[C@H](CCOCc1cccnc1)c1ccccc1)c1cc2ccccc2o1`, the growth was 91.1% in [1]; 78.1% in assay [2]; 85.6% in assay [3]; 94.2% in assay [4]; 93.6% in assay [5]; 75.6% in assay [6]. Besides, the growth in [7] is 98.4%; in assay [8], 81.2%; in [9] it was 95.8%; in assay [10], 102%; in [11], 89.7%; in assay [12] it was 94.2%. Besides, the growth in [13] is 95.1%; in [14], 75.9%; in [15] it was 95.3%; in assay [16] it was 93.1%; in [17] it was 77.6%; in [18] it was 101%. Moreover, the growth in [19] is 84.1%.
As for `CNC=O`, the growth in [1] is 99.3%; in assay [2], 92.6%; in assay [3], 86.8%; in [4] it was 97.5%; in assay [5], 100%; in assay [6], 98.1%. The growth is 59.9% in assay [7]; 96.2% in assay [8]; 97.1% in [9]; 96.6% in assay [10]; 110% in assay [11]; 156% in assay [12]. For the same compound, the growth in assay [13] is 99.8%; in [14], 89.5%; in [15], 101%; in assay [16], 110%; in [17], 99.6%; in assay [20], 103%. For the same compound, the growth in assay [19] was 106%.
As to `CCn1c(Sc2nnc(NC(=O)CCN3CCCC3)s2)nc2c1c(=O)n(C)c(=O)n2C`, the growth was 104% in assay [1]; 107% in [2]; 97.8% in assay [3]; 104% in assay [4]; 95.3% in [5]; 103% in assay [6]. Moreover, the growth in assay [7] is 104%; in [8], 101%; in assay [9], 99.9%; in [10], 111%; in assay [11], 108%; in [12] it was 99.3%. Moreover, the growth in [13] is 96.8%; in assay [14], 88.7%; in [15], 104%; in [16], 100%; in assay [17], 94.6%; in assay [20], 103%. Also, in [19], the growth is 108%.
For the compound `O=C1Nc2ccccc2/C1=N/N=C/c1c[nH]c2ccccc12`, the growth is 72.2% in assay [1]; 80.8% in [2]; 45.5% in assay [3]; 88.1% in assay [4]; 73.6% in assay [5]; 81.5% in [6]. The growth was 76.8% in assay [7]; 38.4% in [8]; 68.4% in assay [9]; 96.3% in assay [10]; 55.5% in [11]; 21.8% in [12]. The growth in assay [13] is 73.8%; in assay [14], 26.4%; in [15], 78.4%; in [16] it was 48.3%; in assay [17], 17.8%; in [20] it was 83.3%. Also, in [19], the growth is 71.8%.
Take `Cc1ccc2c(n1)C(=O)C(Oc1ccc(F)cc1)=CC2=O`: the growth in assay [1] was 81.8%; in assay [2] it was 108%; in assay [3], 83%; in assay [4], 110%; in [5], 95.3%; in assay [6] it was 98.9%. Besides, the growth in assay [7] is 91.4%; in assay [8], 99.7%; in assay [9], 88.5%; in [10], 113%; in assay [11] it was 110%; in assay [12], 103%. In addition, the growth in assay [13] was 100%; in [14], 93.9%; in assay [15], 101%; in [16], 9.92% (active); in assay [17], 99.1%; in assay [20], 40.2%. The growth in assay [19] is 66.2%.
Take `COc1cc(C2CC(c3ccc(Nc4nc(Nc5ccc(F)cc5)nc(Nc5ccc(Cl)cc5)n4)cc3)=NN2C(C)=O)cc(OC)c1OC` (configuration not stated): the growth in assay [1] is 65.7%; in [2], 46.3%; in assay [3] it was 54.7%; in assay [4] it was 74.5%; in [5], 62.6%; in [6], 32.6%. The growth in assay [7] was 60.1%; in assay [8] it was 62%; in [9] it was 82.8%; in assay [10], 88.7%; in [11] it was 66%; in assay [12], 202%. Besides, the growth in [13] is 80.8%; in assay [14], 53.6%; in [15], 60.7%; in [16], 77.5%; in [18] it was 78.4%; in assay [20], 27.6%. Moreover, the growth in [19] is 4.27% (active).
Consider `Nc1nc(Nc2ccc(Cl)cc2)nn1S(=O)(=O)c1ccc(-c2ccc(F)cc2)cc1`, for which the growth was 77.4% in assay [1]; 80% in assay [2]; 79% in assay [3]; 88.8% in assay [4]; 88.8% in assay [5]; 67.4% in [6]. Besides, the growth is 98.7% in assay [7]; 72.5% in assay [8]; 83.6% in assay [9]; 94.5% in assay [10]; 107% in assay [11]; 81.5% in assay [12]. The growth in assay [13] is 83.2%; in [14] it was 57.2%; in assay [15], 97.3%; in assay [16], 81.8%; in assay [17], 59.8%; in assay [20], 95.1%. In [19], the growth was 74.5%.
Take `CN(C)CN1CCN(c2ccc3nc(-c4ccc5nc(-c6ccc(C(F)(F)F)cc6)[nH]c5c4)[nH]c3c2)CC1`: the growth in assay [1] is 91.6%; in [2] it was 29.3%; in assay [3], 38.8%; in [4], 69.6%; in [5], 60%; in assay [6] it was 68.4%. For the same compound, the growth is 23.6% in assay [7]; 44.8% in assay [8]; 32.2% in [9]; 42.7% in assay [10]; 52% in assay [11]; 79% in [12]. Further, the growth in assay [13] was 64.4%; in assay [14], 131%; in assay [15], 130%; in assay [16] it was 79.3%; in assay [17], 73.6%; in assay [20] it was 38.6%. Also, the growth in assay [19] was 44.2%.
